# Source: PubChem BioAssay AID1845225 (National Center for Advancing Translational Sciences (NCATS), 2023)
# Records with an inconclusive call do not appear. Unmarked numbers belong to inactive results. Active and inactive are the calls of the source. The call rests on the fitted dose curve; in most records, active means well fitted curve in the direction sought with a large enough effect; inconclusive means small, poorly fitted or top-dose-only effect, or effect the other way, or another doubt; inactive means no such curve, though single readings can be large or run the other way.
# Assay: Confirmatory redox qHTS assay for identification of artifact compounds.
# Conditions: Amplex Red/HRP redox cycling with DTT, fluorescence; series mostly up to 39 µM
# Text: PI: Alexander Tropsha Ph.D. UNC Eshelman School of Pharmacy University of North Carolina, Chapel Hill, North Carolina Hits from high-throughput screening (HTS) of chemical libraries are often false positives due to their interference with the assay detection technology. In response to this problem, we generated the largest publicly available library of chemical liabilities and developed a free webtool to predict HTS artifacts, both of which are described herein. More specifically, we generated, curated, and integrated HTS datasets for thiol reactivity, redox activity, and luciferase (firefly and nano) activity. Using these curated datasets, we developed and validated several Quantitative Structure-Interference Relationship (QSIR) models to predict nuisance behavior. […] These models were employed for virtual profiling of the National Center for Advancing Translational Science's (NCATS) in-house library, and 256 compounds for each assay were selected for the experimental validation of nuisance behavior. The BA for these external predictions ranged from 58 to 78% for compounds within the applicability domains of the models. […] The models developed in this study, along with aggregation models previously developed by our group (SCAM Detective) were implemented in "Liability Predictor," an online tool which may be used as part of chemical library design or for triaging HTS hits. Both the models and the curated datasets are publicly available at https://liability.mml.unc.edu/.
# PROTOCOL TABLE SEQUENCE No. (e.g., 1, 2, 3, etc.); […] (e.g., Cells, Incubation, Reagent, etc.); VALUE; DESCRIPTION. 1; Reagent; 3 uL; Amplex Red and HRP mixture. 2; Compounds and control; 16 nL; Kalypsis pin tool (Wako USA) equipped with a 1536-well pin head. 3; Incubation; 15 min. 4; Reagent; 1 uL; […]. 5; Incubation; 30 min. 6; Detection; Fluorescence, ViewLux microplate reader, 525 nm excitation, 598 nm emission. NOTES (numbers refer to Sequence numbers above) 1. 3 uL of a mixture containing Amplex Red (25 uM final concentration) and horseradish peroxidase (HRP; 250 mU/mL final concentration) in assay buffer (HBSS) was dispensed into all wells of a 1536-well assay plate (solid-bottom black plate; Greiner Bio One, Monroe, NC). 2. […] 3. 15 min. incubation at room temperature protected from light. 4. 1 uL of DTT (prepared fresh; final concentration 250 uM) was dispensed for a final assay volume of 4 uL. 5. Plates were centrifuged (121xg, 15 seconds) and incubated for 30 minutes at room temperature protected from light. 6. Samples were read for fluorescence (Ex/Em = 525(20)/598(25) nm) on a ViewLux CCD imager (PerkinElmer). Data were normalized to DMSO (0% activity) and DA3003 (10 uM final concentration; 100% activity) and the resulting percent inhibition data were fitted to a 4-parameter Hill equation using NCATS in-house software.
SMILES,outcome,redox activity vs DA3003
Cc1ccc(C)c(C(=O)N2CCC(c3nc4c(nnn4Cc4ccccc4)c(=O)[nH]3)CC2)c1,inactive,
COc1ccccc1NC(=O)CSc1nnc(NC(=O)NC2CCCCC2)s1,inactive,
CCOc1ccc2nc(N3CCC(C(=O)Nc4ccc(Br)cc4F)CC3)sc2c1,inactive,
O=C(CCC(=O)N1CCSc2ccccc21)Nc1ccc(Cl)cc1,inactive,
COc1cc2nc(N3CCCCC3)nc(NC3CCN(Cc4ccccc4)CC3)c2cc1OC,inactive,
O=S(=O)(NCCCCNS(=O)(=O)c1cccc2cccnc12)c1cccc2cccnc12,inactive,
COc1ccc(NC(=O)N(Cc2nnc3n2CCCCC3)c2ccc(OC)c(Cl)c2)cc1,inactive,
CCOC(=O)c1ccccc1NC(=O)Cn1c(=O)n(-c2cccc(C)c2)c(=O)c2c1c1cc(C)ccc1n2C,inactive,
O=S(=O)(c1ccc(Cl)cc1)N1CCC(c2ccncc2)CC1,inactive,
Oc1ccc(CNc2cccc(F)c2F)c2cccnc12,inactive,
O=C(Nc1ccc(C(F)(F)F)cc1)C1(c2cccs2)CCOCC1,inactive,
CC(N)(C(=O)O)c1ccc(S(=O)(=O)O)cc1 (stereo not given),inactive,
COc1ccc(-c2nc(CS(=O)CC(=O)NCCc3ccccc3)c(C)o2)cc1OC (stereo not given),inactive,
CC1(C)S[C@@H]2[C@H](NC(=O)C3(N)CCCCC3)C(=O)N2[C@H]1C(=O)O,inactive,
O=C(NCCC1=CCCCC1)c1ccc2c(c1)N(Cc1cccc(Cl)c1)C(=O)c1ccccc1S2=O (stereo not given),inactive,
O=C(CCn1c(=O)c2cccn2c2cccnc21)N1CCN(c2ccccc2F)CC1,inactive,
Nc1ccc(F)cc1F,inactive,
CCCCCOC(=O)c1[nH]c2c(c1C)C(=O)CC(c1ccco1)C2 (stereo not given),inactive,
FC(F)(F)c1ccccc1-c1nc(NCC23CC4CC(CC(C4)C2)C3)c2ccccc2n1,inactive,
Cc1ccccc1S(=O)(=O)Nc1cnccc1C(=O)Nc1nc(-c2ccccc2)cs1,inactive,

SMILES,outcome,redox activity vs DA3003
COc1cccc(CNC(=O)C2Cc3cc(S(=O)(=O)N4CCCCCC4)ccc3N2C(C)=O)c1 (stereo not given),inactive,
COc1cc2c(NC3CCN(C)CC3)nc(N3CCN(C)CC3)nc2cc1OCCOCCN(C)C,inactive,
Cc1cc(C)c(S(=O)(=O)NCC(c2ccco2)S(=O)(=O)c2cccs2)c(C)c1 (stereo not given),inactive,
COc1ccc(C(=O)Nc2nc3c(s2)CCCC3)cc1Cl,inactive,
COc1cccc(-c2nc3cc(NC(=O)c4cccnc4)ccc3o2)c1,inactive,
Cc1nc2ccc(S(=O)(=O)N(CC(=O)Nc3ccc(F)cc3F)Cc3ccccc3)cc2s1,inactive,
Cc1cccc(N2CCN(CCCNC(=O)c3nnc(Cc4c(F)cccc4Cl)o3)CC2C)c1 (stereo not given),inactive,
CC(O)COCC1OC2OC3C(COCC(C)O)OC(OC4C(COCC(C)O)OC(OC5C(COCC(C)O)OC(OC6C(COCC(C)O)OC(OC7C(COCC(C)O)OC(OC8C(COCC(C)O)OC(OC1C(OCC(C)O)C2OCC(C)O)C(OCC(C)O)C8OCC(C)O)C(OCC(C)O)C7OCC(C)O)C(OCC(C)O)C6OCC(C)O)C(OCC(C)O)C5OCC(C)O)C(OCC(C)O)C4OCC(C)O)C(OCC(C)O)C3OCC(C)O (stereo not given),inactive,
CC(C)C[C@H](N)C(=O)N[C@H](C(=O)N[C@H](C(=O)N[C@@H](Cc1ccc(O)cc1)C(=O)N1CCC[C@H]1C(=O)N[C@@H](Cc1c[nH]c2ccccc12)C(=O)N[C@H](C(=O)N[C@@H](CCC(N)=O)C(=O)N[C@@H](CCCN=C(N)N)C(=O)O)[C@@H](C)O)C(C)C)C(C)C,,-0.687% [at 4.35 µM]
O=C(Cn1nc2c(cc1=O)CCCC2)Nc1ccc(F)cc1F,inactive,
COc1cc2c(NC3CCN(C)CC3)nc(N3CCCN(C)CC3)nc2cc1OCC1CCCNC1 (stereo not given),inactive,
O=C(COc1ccc(Cl)cc1)Nc1ccc2nc(SCC(=O)N3CCCC3)sc2c1,inactive,
COc1ccc(N2C(=O)c3ccccc3C2=O)cc1,inactive,
Cc1cc(C)nc(NC(=S)N2CCN(c3ccc(F)c(F)c3F)CC2)c1,inactive,
COc1cccc(-c2nc(SCC(=O)Nc3ccc4c(c3)OCO4)c(-c3ccccc3)[nH]2)c1,inactive,
CC(C)=CCC/C(C)=C/C=O,inactive,
CCCC(=O)O[C@]1(C(=O)COC(C)=O)CC[C@H]2[C@@H]3C[C@H](F)C4=CC(=O)C=C[C@]4(C)[C@@]3(F)[C@@H](O)C[C@@]21C,inactive,
O=C(CN1C(=O)CCn2nc(-c3ccccc3)cc21)NCc1ccc(F)cc1,inactive,
CC(C)C[C@H](NC(=O)[C@@H](Cc1c[nH]c2ccccc12)NC(=O)[C@H](Cc1ccc(O)cc1)NC(=O)[C@H](CO)NC(=O)[C@H](Cc1c[nH]c2ccccc12)NC(=O)[C@H](Cc1cnc[nH]1)NC(=O)[C@@H]1CCC(=O)N1)C(=O)N[C@@H](CCCN=C(N)N)C(=O)N1CCC[C@H]1C(=O)NCC(N)=O,inactive,
CN(C)CCNC(=O)CN1C(=O)CCn2nc(-c3cn(C)c4ccccc34)cc21,inactive,
